Laboratory results from PubChem BioAssay AID1822 (The Scripps Research Institute Molecular Screening Center, 2009).
Hit rate of the full screen: of about 290,000 compounds, about 3,500 (1.2%) were called active.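 Rule for the calls: active = inhibition above the campaign mean inhibition over all tested compounds plus 3 SD (cut at about 28% in these data); inactive = the rest.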 Only a selection was taken, and actives are over-represented in it overall.

These compounds were tested on M18 aspartyl aminopeptidase (Plasmodium falciparum 3D7) (assay: inhibition of P. falciparum M18 aminopeptidase – biochemical, QFRET, recombinant enzyme, primary screen (AID 1822;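 note: 0% = plate median of test compound wells and 100% = 2 mM ZnCl2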)). Details: recombinant PfM18AAP, H-Glu-NHMec fluorogenic cleavage; at 7.35 µM; stronger effect = higher value.

Q: How did the inhibition turn out when `CC(C)OC(=O)c1c(NC(=O)c2ccco2)sc2c1CCCC2` was run?
A: -7.19% (inactive)

Q: How did the inhibition turn out when `Cc1cc(C)cc(Oc2c(C(F)(F)F)oc3cc(OCC(=O)O)ccc3c2=O)c1` was run?
A: 0.89% (inactive)

Q: `CC(=O)Oc1ccccc1C(=O)Nc1ncc([N+](=O)[O-])s1` was tested. Which inhibition did it give?
A: 35.7% (active)

Q: How did the inhibition turn out when `O=c1[nH]n(-c2ccc([N+](=O)[O-])cc2)c(=O)c2ccccc12` was run?
A: 34.9% (active)

Q: `CSCCC(NS(=O)(=O)c1ccc(C)cc1)C(=O)N1CCCC1` (configuration not stated) was tested. Which inhibition did it give?
A: -2.59% (inactive)

Q: For `CSc1nnc(NC(=O)c2nc(S(=O)(=O)Cc3ccc(C)cc3)ncc2Cl)s1`, which inhibition is on record?
A: -15.5% (inactive)

Q: Which inhibition does the source give for `CCOc1ccc(-n2c(O)c(/C=N/Nc3nc(C)cc(C)n3)c3ccccc3c2=O)cc1` here?
A: 26.7% (inactive)

Q: For `CN1/C(=C\C=C2\N=C(c3ccc(F)cc3)OC2=O)C(C)(C)c2ccccc21`, which inhibition is on record?
A: -0.7% (inactive)

Q: `Cc1ccc2nc(-c3ccncc3)cc(C(=O)Nc3ccncc3)c2c1` was tested. Which inhibition did it give?
A: 1.48% (inactive)

Q: How did the inhibition turn out when `CC1(C(=O)N/N=C/c2cc3c(cc2Br)OCO3)CC1(Br)Br` (configuration not stated) was run?
A: 7.28% (inactive)

Q: With `COc1cccc(COc2ccc(N(C)S(=O)(=O)c3ccccc3)cc2)c1` as the compound, how does the inhibition read?
A: 4.14% (inactive)

Q: How did the inhibition turn out when `COc1cccc(C(=O)Nc2nnc(S(=O)(=O)N(C)c3ccccc3)s2)c1` was run?
A: -1.4% (inactive)

Q: Which inhibition does the source give for `Cc1ccc(C)n1NC(=O)c1ccc([N+](=O)[O-])cc1` here?
A: 3.79% (inactive)

Q: How did the inhibition turn out when `O=C(CSc1ncn[nH]1)N/N=C/c1ccc(F)cc1` was run?
A: 21.1% (inactive)

Q: With `CCn1ccnc1CNC(=O)CC1C(=O)NCCN1CCCc1ccccc1` (configuration not stated) as the compound, how does the inhibition read?
A: 7.75% (inactive)

Q: Which inhibition does the source give for `O=C1C(=O)N(CCCO)C(c2ccccc2)/C1=C(\O)c1ccc(Br)cc1` (configuration not stated) here?
A: -0.04% (inactive)

Q: `O=[N+]([O-])c1ccc(O)c(/C=N/Nc2ccccc2[N+](=O)[O-])c1` was tested. Which inhibition did it give?
A: -13% (inactive)

Q: For `CC(C)CN(CC(C)C)CC(O)CN(c1ccccc1)S(=O)(=O)c1ccccc1[N+](=O)[O-]` (configuration not stated), which inhibition is on record?
A: 2.89% (inactive)

Q: Which inhibition does the source give for `COc1ccc(C2/C(=C(/O)c3ccc4c(c3)CC(C)O4)C(=O)C(=O)N2Cc2ccncc2)cc1` (configuration not stated) here?
A: 16.6% (inactive)

Q: With `CC(C)N1CCC(N2CCN(Cc3cccnc3)CC2CCO)CC1` (configuration not stated) as the compound, how does the inhibition read?
A: 4.35% (inactive)

Q: `O=S(=O)(c1ccc(Br)cc1)c1nc(-c2ccccc2)oc1N1CCOCC1` was tested. Which inhibition did it give?
A: -11.7% (inactive)

Q: For `COc1ccc(-c2onc3ccc(C(C)=O)cc23)cc1`, which inhibition is on record?
A: 13.4% (inactive)

Q: How did the inhibition turn out when `CCc1ccc(C(CNc2nc(C(F)(F)F)nc3ccccc23)N(C)C)cc1` (configuration not stated) was run?
A: 2.51% (inactive)

Q: Which inhibition does the source give for `Cc1ccc(S(=O)(=O)N/N=C\c2cc3c(cc2[N+](=O)[O-])OCO3)cc1` here?
A: 51.5% (active)

Q: `COc1ccccc1OCC(=O)Nc1c2c(nn1-c1ccc(F)cc1)CS(=O)(=O)C2` was tested. Which inhibition did it give?
A: -3.07% (inactive)

Q: How did the inhibition turn out when `CCOc1ccccc1/C=N/Nc1nc2ccccc2o1` was run?
A: 2.76% (inactive)

Q: With `O=C(NC(=S)Nc1ccc(Cl)c(C(=O)O)c1)c1cncc(Br)c1` as the compound, how does the inhibition read?
A: 15.9% (inactive)

Q: Which inhibition does the source give for `CC1Cc2cc(/C(O)=C3\C(=O)C(=O)N(Cc4cccnc4)C3c3ccccc3F)ccc2O1` (configuration not stated) here?
A: 7.22% (inactive)

Q: For `CCC(C)Sc1nc2c(cnn2-c2ccc(F)cc2)c(=O)[nH]1` (configuration not stated), which inhibition is on record?
A: 1.81% (inactive)

Q: Which inhibition does the source give for `CCOc1ccccc1NC(=O)c1cccnc1` here?
A: -12.7% (inactive)

Q: With `CC1CCN(C(=O)CCc2nnc3ccc(NCc4ccco4)nn23)CC1` as the compound, how does the inhibition read?
A: 23.2% (inactive)

Q: Which inhibition does the source give for `Cc1nc2ccc(S(=O)(=O)NCC(=O)NCCN3CCCCC3C)cc2s1` (configuration not stated) here?
A: -0.01% (inactive)

Q: With `S=c1[nH]nc(-c2ccco2)n1/N=C/c1ccc(Br)s1` as the compound, how does the inhibition read?
A: 28% (active)

Q: For `COc1cccc(OCC(=O)NNC(=O)c2cnccn2)c1`, which inhibition is on record?
A: 0.44% (inactive)

Q: How did the inhibition turn out when `CCN(CC)CCCNC(=O)c1cc2c(=O)[nH]c3ccc(C)cc3c2s1` was run?
A: 0.43% (inactive)

Q: `O=C(CSc1n[nH]c(-c2cccnc2)n1)Nc1ccnc2ccccc12` was tested. Which inhibition did it give?
A: -2.9% (inactive)

Q: How did the inhibition turn out when `COCCn1c(SCc2nnc(-c3ccc(OC)c(OC)c3)o2)nc2sc3c(c2c1=O)CCC3` was run?
A: -13.2% (inactive)

Q: With `Cn1c(=O)c([N+](=O)[O-])c(Oc2ccccc2)c2ccccc21` as the compound, how does the inhibition read?
A: 24% (inactive)

Q: `O=C(NCCN1CCOC1=O)C1CCC(=O)N(CCc2ccc(Cl)cc2)C1` (configuration not stated) was tested. Which inhibition did it give?
A: -13.3% (inactive)

Q: How did the inhibition turn out when `CCOc1cc(C(=O)O)ccc1OCCOc1ccccc1` was run?
A: 9.32% (inactive)

Q: How did the inhibition turn out when `O=C(OCC1O[C@@H](OC(=O)c2cc(O)c(O)c(O)c2)[C@@H](OC(=O)c2cc(O)c(O)c(O)c2)[C@@H](OC(=O)c2cc(O)c(O)c(O)c2)[C@@H]1OC(=O)c1cc(O)c(O)c(O)c1)c1cc(O)c(O)c(O)c1` (some centres not stated) was run?
A: 41.3% (active)

Q: `Cc1ccc(C2Nc3cccc4cccc(c34)N2)cc1` was tested. Which inhibition did it give?
A: 19.1% (inactive)

Q: With `CCCN1C2CCCC1CC(NC(=O)c1cccc(OC)c1)C2` (configuration not stated) as the compound, how does the inhibition read?
A: -5.08% (inactive)

Q: How did the inhibition turn out when `CN(C)c1ccc(N/C=C/C(=O)C(F)(F)F)cc1` was run?
A: 29.1% (active)

Q: With `CC(C)=C(NC(=O)c1ccccc1)C(=O)N/N=C(\C)c1ccccc1O` as the compound, how does the inhibition read?
A: -2.21% (inactive)

Q: `CC(C)c1ccc(NC(=S)NC2CC3C=CC2C3)cc1` (configuration not stated) was tested. Which inhibition did it give?
A: -6.48% (inactive)

Q: How did the inhibition turn out when `COc1ccc(OCc2n[nH]c(=S)n2N)cc1` was run?
A: 32.5% (active)

Q: Which inhibition does the source give for `CC(C)(C)OC(=O)NNc1c2ccccc2nc2ccccc12` here?
A: 29.7% (active)

Q: `Cc1ccc(-n2c(C)cc(/C=N/Nc3ccc([N+](=O)[O-])cn3)c2C)c(C)c1` was tested. Which inhibition did it give?
A: 7.66% (inactive)

Q: `CNC(=O)c1c(NC(NC(=O)c2ccco2)C(=O)c2ccc(Cl)cc2)sc2c1CCCC2` (configuration not stated) was tested. Which inhibition did it give?
A: 35% (active)

Q: How did the inhibition turn out when `O=C(CO/N=C/c1ccccc1OC(F)F)NC1CCCC1` was run?
A: 3.38% (inactive)

Q: With `COc1cc(/C=C2/C(=O)NN(c3ccc(F)cc3)C2=O)cc([N+](=O)[O-])c1O` as the compound, how does the inhibition read?
A: 9.62% (inactive)

Q: For `Oc1ccc(Br)cc1C=Nc1ccc2[nH]ncc2c1`, which inhibition is on record?
A: 4.29% (inactive)

Q: Which inhibition does the source give for `Nc1nc(SCC(=O)Nc2cc(C(F)(F)F)ccc2Cl)[nH]c(=O)c1NC(=O)c1ccco1` here?
A: 30.4% (active)

Q: For `CCOC(=O)CSc1nc2sc3c(c2c(=O)[nH]1)CC(C)(C)OC3`, which inhibition is on record?
A: 10.6% (inactive)

Q: With `CCOC(=O)CSc1nnc(NC(=O)C2CC(=O)N(c3ccc(F)cc3)C2)s1` (configuration not stated) as the compound, how does the inhibition read?
A: -0.3% (inactive)

Q: Which inhibition does the source give for `O=C(O)CCn1c(O)c(C=C2N=c3ccccc3=N2)sc1=S` here?
A: 37.6% (active)

Q: Which inhibition does the source give for `COc1ccc(C(=O)NNC(=S)NC(=O)c2ccccc2)cc1` here?
A: 8.59% (inactive)

Q: For `CCCc1cc(=O)n2[nH]c(C)c(-c3ccc(Cl)cc3)c2n1`, which inhibition is on record?
A: -3.86% (inactive)

Q: Which inhibition does the source give for `Oc1ccc(N=Cc2sc3ccccc3c2Cl)cc1` here?
A: 21.1% (inactive)

Q: Which inhibition does the source give for `Cn1sc(=O)c2cc(S(=O)(=O)NC3CC3)ccc21` here?
A: 43% (active)

Q: `NC(=O)c1c(NC(=O)CSc2nc(N)cc(=O)[nH]2)sc2c1CCCC2` was tested. Which inhibition did it give?
A: 8.38% (inactive)
